Bioassay records from PubChem BioAssay.
PI4K2A inh – qHTS for small molecular inhibitors of PI4K2A; activity change, negative = inhibition, % at 76.9 µM; 420,000 tested, 0.13% active; purified PI4K2A, ADP-Glo luminescence, 1 h; hits give low values; Phosphatidylinositol 4-kinase type 2-alpha (Homo sapiens), Q9BTU6; in the data active = activity change below about -50%; inconclusive = mostly about -30% to -49%;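 note: -100% = wells without enzyme as full effect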
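In this quantitative HTS, ADP production by PI4K2A was quantified luminescently after 1 h at ambient temperature; 100 microM adenosine served as plate-quality control.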
PI5P4Ka inh – qHTS for Inhibitors of phosphatidylinositol 5-phosphate 4-kinase (PI5P4K); Phosphatidylinositol 5-phosphate 4-kinase type-2 alpha (Homo sapiens), P48426; PI5P4Kalpha enzyme, ADP-Glo luminescence, 60 min; hits give low values; max response, %; 330,000 tested, 1.2% active; AID 652105, 2013; active = max response of -50% or lower; inconclusive = between -30% and -50%; inactive = -30% or higher; note: value at the top dose of about 77 µM
Target sequence (P48426 whole entry, looked up): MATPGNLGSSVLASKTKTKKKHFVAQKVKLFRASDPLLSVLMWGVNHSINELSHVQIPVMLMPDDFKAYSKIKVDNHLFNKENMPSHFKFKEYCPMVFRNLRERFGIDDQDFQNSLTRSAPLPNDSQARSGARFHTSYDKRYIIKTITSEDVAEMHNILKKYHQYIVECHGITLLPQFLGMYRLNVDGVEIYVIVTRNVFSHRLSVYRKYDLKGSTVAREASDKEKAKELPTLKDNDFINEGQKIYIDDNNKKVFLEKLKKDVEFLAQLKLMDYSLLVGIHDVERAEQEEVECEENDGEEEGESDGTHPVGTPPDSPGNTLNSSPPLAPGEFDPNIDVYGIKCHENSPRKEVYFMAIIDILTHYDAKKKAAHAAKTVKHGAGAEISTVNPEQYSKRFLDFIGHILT
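Enzyme plus substrate dispensed, test compounds pinned in, then ATP (5 microM final) added. After 60 min at RT, ADP-Glo reagent 1 for 45 min and reagent 2 for 30 min preceded luminescence imaging.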
Tb PGK inh – qHTS Assay to Find Inhibitors of Phosphoglycerate Kinase | Phosphoglycerate kinase, glycosomal (Trypanosoma brucei brucei), P07378 | PGK/GAPDH coupled, Kinase-Glo luminescence, 60 min | Potency, µM (series often up to 57.5 µM), for the others: at the top dose activity change, negative = inhibition, hits mostly inhibitors | 380,000 tested, 0.043% active | AID 602233, 2012; note: potency is the fitted concentration of half-maximal effect; nearly all actives have a fitted effect of over 60% in size
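Recombinant glycosomal PGK reaction used 1,3-bisphosphoglycerate generated in-well by GAPDH (100nM final) in 100mM TEA pH 7.6, 5mM MgCl2, 0.01% Tween-20. After 60 minutes at room temperature, ATP was read by Kinase-Glo Plus luminescence end-point.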
RGS12 GoLoco inh – qHTS Assay for Inhibitors of RGS12 GoLoco Motif Activity (Red Fluorophore); Guanine nucleotide-binding protein G(i) subunit alpha-1 (Homo sapiens), P63096; Gai1:RGS12 GoLoco peptide FP, rhodamine, 10 min; Potency, µM (top dose mostly 61.6 µM), for the others: at the highest dose activity, negative = inhibition, most hits filed as inhibitors; 230,000 tested, 0.44% active; AID 880, 2007; active = well fitted inhibition curve with a large enough effect, not every such curve was filed as active; inactive = no such curve, though single readings can be large or run the other way; note: potency is the fitted concentration of half-maximal effect; nearly all actives have a fitted effect of over 30% in size
KAT2A inh – qHTS Assay for Inhibitors of GCN5L2; Histone acetyltransferase KAT2A (Homo sapiens), Q92830; GCN5L2 HAT assay, ThioGlo1 CoA-SH fluorescence; Potency, µM (series often up to 58.9 µM), for inactives: top-dose activity change, negative = inhibition, actives largely listed as inhibitors; 390,000 tested, 0.21% active; AID 504327, 2011; note: potency is the fitted concentration of half-maximal effect
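Fluorescence readout, Ex340nm/Em540nm: ThioGlo1 (50uM final) reacts with free CoA thiol released as 20nM GCN5L2 acetylates H3(1-25) peptide (75uM) using acetyl-CoA (70uM). Compound and enzyme sat 15 min beforehand; 20 min room-temperature reaction.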
Pin1 inhibitor – qHTS Assay to Find Inhibitors of Pin1; Pin1 FP peptide displacement, HiFluor488, 10 min; Potency, µM (doses to about 115 µM), without a hit: top-dose activity, negative = inhibition, usual class: inhibitors; 390,000 tested, 0.009% active; AID 504891, 2011; active = well fitted inhibition curve with a large enough effect in the polarisation, with a control signal flat, not every such curve was filed as active; inconclusive = small, poorly fitted or top-dose-only effect, or effect the other way, or a change in a side signal; inactive = no such curve, though single readings can be large or run the other way; the % refers to the polarisation; note: potency is the fitted concentration of half-maximal effect
Target sequence (Q13526 whole entry, looked up): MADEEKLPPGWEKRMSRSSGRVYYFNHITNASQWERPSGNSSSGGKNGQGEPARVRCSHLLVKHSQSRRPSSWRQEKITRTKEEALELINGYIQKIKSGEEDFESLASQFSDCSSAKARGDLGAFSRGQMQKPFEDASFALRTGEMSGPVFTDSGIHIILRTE
Active calls of the source: *; i = inactive; ? = inconclusive; . = no result shown; [ ] = another dose, or the depositor's remark. Hits are enriched below; roughly 1.2% of the tested compounds scored in any of these assays. Unless noted, calls come from the whole dose curve; as a rule, active = well fitted curve in the direction sought with a large enough effect; inconclusive = small, poorly fitted or top-dose-only effect, or another doubt; inactive = no such curve, though single readings can be large; an effect the other way counts as inactive or inconclusive. Unless noted, % is set by controls: 0 for no effect and ±100 for the full control effect.

SMILES | PI4K2A inh | PI5P4Ka inh | Tb PGK inh | RGS12 GoLoco inh | KAT2A inh | Pin1 inhibitor
O=C1CC(/C=C/c2ccco2)=Nc2ccccc2N1 | ? | -73.0* | 2.2% | 29.8% | -3.7% | ?
Cc1ccc(S(=O)(=O)C(CNC(=O)COc2ccccc2)c2cccs2)cc1 (stereo unspecified) | 2.0 | . | 10µM* | . | -13.2% | -13.5%
O=C(c1ccc(COc2ccccc2Cl)o1)N1CCCC1 | -17.1 | -3.8 | -2.3% | 6.4% | -2.7% | -9.2%
COc1ccc(N/C=C2/Sc3ccccc3NC2=O)cc1 | -0.6 | -54.7* | . | 52.9% | -4.3% | 16.0%
COc1ccc(NC(=O)CSc2ccc3c4c(cccc24)C(=O)c2ccccc2-3)cc1 | -0.9 | . | -7.4% | 19.3% | 22.4µM* | ?
OC(C#CCN1CCOCC1)(c1ccccc1)C1CC1 (stereo unspecified) | 5.5 | -12.6 | 7.2% | 7.2% | -4.1% | 4.7%
O=C(O)c1cc(N2N=C(C(F)(F)F)/C(=C/C=C/c3ccco3)C2=O)ccc1Cl | -66.7* | -93.2* | ? | 175.4% | 7.94µM* | .
c1ccc2c(c1)SCc1c-2[nH]c2ccccc12 | . | . | . | . | 22.4µM* | .
CC[C@]12c3[nH]c4cc(-c5ccco5)ccc4c3CCN1C(=O)[C@@H](CC(=O)NCC13CC4CC(CC(C4)C1)C3)C[C@@H]2C(=O)N1CCN(C(=O)c2ccco2)CC1 | -22.8 | -51.4* | -1.4% | . | -18.1% | 64.1%
CCN1C(=O)/C(=C\c2ccc(-c3cccc(C(=O)OC)c3)o2)SC1=Nc1ccc(C(=O)O)cc1 | . | . | . | . | -6.2% | .
Cc1ccc(-c2cc(-c3ccccc3)c3c(N)c(S(C)(=O)=O)sc3n2)cc1 | -3.2 | 8.6 | -4.4% | 76.2% | ? | 39.4%
CCOC(=O)c1cn(-c2nc(-c3ccc(Cl)c(Cl)c3)cs2)c2c(F)c(N3CCOCC3)c(F)cc2c1=O | 4.6 | -6.1 | i | 5.1% | 2.51µM* | 3.3%
Cc1cc(C)n2c(nc3ccccc32)c1C(=O)NN | 1.0 | -6.9 | -10.0% | 4.7% | -12.8% | 2.8%
CCOC(=O)C1CCN(c2nc(N)c3c(N)nc(SCC(=O)O)cc3c2C#N)CC1 | ? | -87.8* | ? | 54.4% | ? | ?
O=C1C(=Cc2cn(-c3ccccc3)nc2-c2ccc(OCc3ccc(Cl)cc3)cc2)SC(=S)N1CCS(=O)(=O)O | -14.9 | ? | . | . | . | .
COCCNC(=O)/C(C#N)=C/c1ccc(O)cc1 | -69.3* | ? | ? | 7.2% | -12.0% | 0.7%
CC(C)c1ccc(CN2C(=O)c3ccccc3S2(=O)=O)cc1 | 5.6 | 10.5 | -0.4% | . | -9.1% | -7.1%
CCS(=O)(=O)C1=NN2C(=N)/C(=C\c3ccc(OCCOc4cccc(OC)c4)c(OC)c3)C(=O)N=C2S1 | -7.1 | -78.0* | -17.3% | . | -26.8% | ?
Cc1ccccc1NC(=O)CSc1ccsc1[N+](=O)[O-] | -10.2 | -89.7* | ? | 6.3% | -23.7% | ?
Cc1cc(=O)c2c(O)c3c(O)cc(=O)c4c3c3c(cc(O)c1c23)C(C)(C)C=4O | i | . | . | 0.631µM* | . | .
COc1ccc(-c2csc3ncn(-c4ccccc4)c(=O)c23)cc1OC | -1.2 | -0.9 | -7.4% | 5.5% | ? | -2.0%
C[C@]12CCC(=O)C=C1[C@@H]1C[C@H]1[C@H]1[C@@H]3[C@@H]4C[C@H]4[C@@]4(CCC(=O)O4)[C@@]3(C)CC[C@@H]12 | . | . | . | -22.2% | -15.5% | .
COc1ccc(/C=N\NC(=O)C2C(=O)NCC2c2ccccc2)cc1O (stereo unspecified) | -4.7 | -57.4* | i | -4.2% | -5.2% | -5.1%
COc1cccc(-c2cnc3c(NC=O)cc(-c4ccccc4)cn23)c1 | -0.3 | ? | . | . | . | .
CC(=O)Oc1cc(O)c2c(=O)c(OC(C)=O)c(-c3ccc(OC(C)=O)c(OC(C)=O)c3)oc2c1 | 0.8 | -97.9* | -9.0% | . | . | ?
SMILES | PI4K2A inh | PI5P4Ka inh | Tb PGK inh | RGS12 GoLoco inh | KAT2A inh | Pin1 inhibitor
CCS(=O)(=O)N1CCC(C(=O)NCCN2CCOCC2)CC1 | -0.8 | -1.2 | 1.1% | 1.0% | 1.8% | 33.7%
COc1ccc(-c2nc(Cn3c(SCc4cccc(F)c4)nc4cccnc43)c(C)o2)cc1 | 3.3 | . | 2.8% | . | -12.5% | 50.0%
O=C(O)c1ccc(N=NNc2cccc([N+](=O)[O-])c2)cc1 | -11.4 | -52.8* | -4.1% | 12.0% | -8.1% | 1.1%
CCOC(=O)COc1ccc(Br)cc1C1NC(=O)NC(C)=C1C(=O)NCc1ccccc1 (stereo unspecified) | 0.0 | . | -1.2% | -2.7% | -7.1% | -6.6%
CCCCc1c(O)c2ccccc2n(CCCC)c1=O | 1.7 | -3.6 | -6.6% | 1.0% | -2.5% | -2.0%
CCC(CNc1cc(OC)cc2cccnc12)NC1CCCCC1 (stereo unspecified) | -28.3 | -6.7 | . | 28.2µM* | -1.7% | ?
O=C(c1cc2ncc(Br)cn2n1)N1CCCCC1 | 4.5 | -0.3 | i | -1.5% | -5.8% | -3.7%
CCOc1ccc2nc(N3CCCCCC3)sc2c1 | -1.7 | . | -0.1% | 4.0% | -18.1% | 1.4%
O=C(/C=C/c1ccccc1Cl)c1ccc(O)cc1 | -4.8 | -53.6* | -7.0% | 1.0% | -0.9% | 6.7%
CC(C)C[C@H]1CN([C@@H](CC(C)C)CN2CCC[C@@H]2CN2C(=S)NC[C@@H]2Cc2ccc(O)cc2)C(=S)N1CCc1ccccc1 | -5.9 | -7.7 | . | . | . | .
Cc1ccc2c(c1)C1(OCCCO1)C(=O)N2CC(=O)NN | -0.3 | -1.3 | 1.5% | . | . | -1.0%
COc1ccc(OC)c(NC(=O)CSc2nnc(Cn3nnc4ccccc43)n2C)c1 | -2.5 | 0.5 | -4.2% | 6.6% | ? | -4.8%
Cc1ccc(/C=C2/SC(=S)N(C3CCCCC3)C2=O)o1 | 6.9 | 2.4 | 0.0% | . | -5.3% | ?
Nc1nc(Nc2cccc(F)c2)nc(NCCO)c1[N+](=O)[O-] | 2.1 | -63.0* | -11.1% | 2.9% | -21.1% | -7.0%
Nc1ccc(N2CCCCC2)cc1N1CCCCC1 | -6.7 | 4.8 | -1.0% | 23.0% | -5.1% | -3.2%
COc1ccc(Cl)cc1NS(=O)(=O)c1cc(Br)cc2c1N(C(=O)C1CC1)CC2 | 2.3 | . | -5.5% | . | -2.7% | 2.2%
O=C(O)c1cccc(Cn2c(Cl)c(/C=N/NC(=O)c3cc4ccccc4cc3O)sc2=O)c1 | -6.8 | -72.8* | ? | 9.7% | ? | ?
CC(Oc1ccc(C#N)cc1)C(=O)N1CC=C(c2ccccc2)CC1 (stereo unspecified) | -4.8 | -0.6 | 0.1% | . | -3.7% | -1.5%
Cc1cccc(C(=O)Nc2sc(C(=O)N3CCCC3)c(C)c2C#N)c1 | -75.1* | 0.2 | -3.8% | 3.6% | -0.8% | 5.0%
